IMPase Li inh: qHTS Assay for Identifying the Cell-Membrane Permeable IMPase Inhibitors: Potentiation with Lithium; Potency, µM (highest dose often 59.4 µM), actives largely listed as inhibitors; CHO-M1 cells, IP1 TR-FRET (IP-One), carbachol + lithium; 0.35% of 210,000 active; active = well fitted inhibition curve with a large enough effect; inconclusive = small, poorly fitted or top-dose-only effect; inactive = no such curve, though single readings can be large or run the other way;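 note: IP1 builds up when IMPase is blocked and the TR-FRET signal falls; nearly all actives have a fitted effect of over 50% in size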
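Readout is a homogeneous TR-FRET IP1 immunoassay (Ex 320, Em 665 and 620), where raised cytosolic IP1 lowers signal. Cells were CHO-M1 treated 30 min at 37C with test compounds plus a little lithium; AC50 values came from Hill-equation fitting.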
ALDH1A1 block: qHTS Assay for Inhibitors of Aldehyde Dehydrogenase 1 (ALDH1A1); Aldehyde dehydrogenase 1A1 (Homo sapiens), P00352; Purified ALDH1A1, NADH fluorescence, propionaldehyde substrate; Potency, µM (top dose mostly 75.3 µM), most hits filed as inhibitors; 7.3% of 220,000 active; AID 1030, 2008
Target sequence (P00352 whole entry, looked up): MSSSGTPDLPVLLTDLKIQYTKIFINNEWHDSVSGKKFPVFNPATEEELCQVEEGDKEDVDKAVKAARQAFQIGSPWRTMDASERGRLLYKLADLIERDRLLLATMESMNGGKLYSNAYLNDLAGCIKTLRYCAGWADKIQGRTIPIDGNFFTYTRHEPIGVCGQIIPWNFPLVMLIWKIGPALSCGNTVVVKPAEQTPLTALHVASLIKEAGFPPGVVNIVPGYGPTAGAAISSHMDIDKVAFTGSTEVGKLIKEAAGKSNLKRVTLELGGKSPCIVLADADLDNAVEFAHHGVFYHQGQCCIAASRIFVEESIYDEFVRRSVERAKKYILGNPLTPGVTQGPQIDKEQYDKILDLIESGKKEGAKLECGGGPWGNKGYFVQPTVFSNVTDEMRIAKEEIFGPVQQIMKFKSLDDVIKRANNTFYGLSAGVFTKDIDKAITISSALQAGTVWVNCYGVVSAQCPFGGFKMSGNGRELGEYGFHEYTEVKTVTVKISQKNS
HPGD inh: qHTS Assay for Inhibitors of HPGD (15-Hydroxyprostaglandin Dehydrogenase); 15-hydroxyprostaglandin dehydrogenase [NAD(+)] (Homo sapiens), P15428; purified HPGD, NADH fluorescence kinetic, PGE2 substrate; Potency, µM, usual class: inhibitors; 4.3% of 150,000 active; AID 894, 2007
Target sequence (P15428 whole entry, looked up): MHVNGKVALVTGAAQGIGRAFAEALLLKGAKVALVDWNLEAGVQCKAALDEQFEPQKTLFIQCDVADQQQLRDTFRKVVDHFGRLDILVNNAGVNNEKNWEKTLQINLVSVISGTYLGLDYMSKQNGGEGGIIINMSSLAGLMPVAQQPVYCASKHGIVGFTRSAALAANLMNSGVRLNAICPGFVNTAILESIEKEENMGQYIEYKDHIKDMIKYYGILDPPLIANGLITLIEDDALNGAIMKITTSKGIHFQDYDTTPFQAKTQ
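20 nM HPGD preincubated 15 min at room temperature with compound in 50 mM Tris-HCl pH 8, 0.01% Tween 20. Started with 1 mM NAD+ and 30 uM prostaglandin E2; NADH fluorescence (360/450 nm) read 5 times over 30-s intervals, last minus first.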
PNC inhibitor: High Content Assay for Compounds that inhibit the Assembly of the Perinucleolar Compartment; PC3M PTB-GFP, PNC prevalence imaging, 16 h; active compounds read low; activity change (PNC), negative = inhibition, % at 10 µM; 3.1% of 140,000 active; AID 2417, 2010;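 active = readout at or below -70, meaning at least 70% loss of cells showing the perinucleolar compartment, a nuclear body marking cancer cells; inconclusive = readout between -30 and a set limit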
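Read-out is percentage of cells bearing a perinucleolar compartment, from automated 20x imaging of fixed, Hoechst-stained PC3M PTB-GFP cells. Cells were seeded 4 h, then exposed 16 h to compound (23 nl of library stock) in duplicate plates.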
IMPase inh: qHTS Assay for Identifying the Cell-Membrane Permeable IMPase Inhibitors. Inositol monophosphatase 1 (Rattus norvegicus), P97697. CHO-M1 cells, IP1 accumulation, HTRF TR-FRET ratio. inhibition (IP1 accumulation), % at 46.1 µM. 120,000 tested, under 10 active. AID 901, 2007; active = well fitted curve in the direction sought with a large enough effect in the signal ratio, not every such curve was filed as active; inconclusive = small, poorly fitted or top-dose-only effect, or a change in a side signal; inactive = no such curve, though single readings can be large or run the other way; the % refers to the signal ratio;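 note: cells stimulated with carbachol in lithium chloride buffer; higher means more IMPase inhibition seen as more IP1 and lower FRET ratio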
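Measured: the HTRF emission ratio (665/620 nm) plus the 620 nm donor channel, each fitted to the Hill equation to give AC50. Cells were CHO-M1 given compounds up to 46 uM and a 30 min carbachol stimulation at 37C.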
Numbers stand for hits; - = inactive; ? = inconclusive; . = no result shown; [ ] = another dose, or the depositor's remark. Only some compounds are listed: those with a hit (about 11% of all), similar ones and a draw of the others. Unless noted, calls come from the whole dose curve; as a rule, active = well fitted inhibition curve with a large enough effect (not every such curve was filed as active); inconclusive = small, poorly fitted or top-dose-only effect, or another doubt; inactive = no such curve, though single readings can be large or run the other way.

SMILES | IMPase Li inh | ALDH1A1 block | HPGD inh | PNC inhibitor | IMPase inh
CCCCCCn1c(SCC(=O)OC)nc2c1c(=O)[nH]c(=O)n2C | - | 3.5µM | 7.9µM | - | -
COc1ccc(OC)c(-n2c(SC)nnc2-c2c[nH]c3ccccc23)c1 | - | ? | 18µM | - | -
Cc1nn(C)c(N)c1-c1ccccc1 | - | - | . | . | .
O=C(CCSCCC(=O)NCC1CCCO1)NCC1CCCO1 (configuration not stated) | - | - | - | ? | -
COc1cc(CO)ccc1OCc1nnnn1-c1ccc(C)cc1 | - | - | . | . | .
CCc1c(C(=O)Nc2cc(C)ccc2OC)[nH]c(C)c1C(C)=O | - | - | - | -93.5 | -
CC(=O)Oc1cccc(C)c1 | - | - | - | . | .
O=C(CCCCC(=O)N1CCN(c2ccccc2)CC1)N1CCN(c2ccccc2)CC1 | - | - | - | - | -
C=CCn1c(SCC(=O)N2CCN(c3ccccc3)CC2)nnc1-c1ccco1 | - | - | - | ? | -
O=C(Oc1coc(CSc2ncccn2)cc1=O)c1cccc([N+](=O)[O-])c1 | - | 1.8µM | . | . | .
CCCCCCCCCCC(C)(C)C(=O)Nc1c(OC)cc(OC)cc1OC | - | - | - | . | .
Cc1c(C(=O)O)oc2ccc(S(=O)(=O)NCCC3=CCCCC3)cc12 | - | - | ? | - | -
Cc1ccc(NC(=O)CCN2CCN(CCO)CC2)cc1C | . | . | . | . | -
CN1CCN(C(=O)c2cc(-c3ccco3)on2)CC1 | - | - | 31.6µM | - | -
Cc1c(Cl)cccc1NC(CC(=O)c1ccccc1)C(=O)OCC(=O)c1cccs1 (configuration not stated) | . | - | . | - | -
O=C(Nc1cc(C(F)(F)F)ccc1N1CCCC1)c1cccnc1 | - | - | - | -89 | -
CC(NC(=O)C1CCCCC1)C(=O)NC1=NCCS1 (configuration not stated) | - | - | - | -112 | -
CCOc1ccc(NC(=S)N/N=C(\C)Cc2ccc(OC)cc2)cc1 | - | - | ? | - | .
COc1cc2c(cc1OC)C(c1c[nH]c3ccccc13)NCC2 (configuration not stated) | - | - | - | . | .
COc1ccccc1Nc1ncc(C(=O)N2CCN(Cc3ccc(OC)c(OC)c3OC)CC2)c2ccccc12 | - | - | . | . | .
CC1(O)C(=O)C=C2C=C(CCCCOCc3ccccc3)OC=C2C1=O (configuration not stated) | . | -[13.5 µM] | . | . | .
Cc1ccccc1-c1cc(N2CCNCC2)ncn1 | - | - | . | . | .
COc1ccc(C)cc1NS(=O)(=O)c1cccc2nonc12 | - | 14µM | - | - | -
NC(N)=O | - | - | - | . | .
CCN(CC)S(=O)(=O)c1cc(C(=O)OCC(=O)Nc2cccc(C)c2C)ccc1F | - | - | - | - | -
SMILES | IMPase Li inh | ALDH1A1 block | HPGD inh | PNC inhibitor | IMPase inh
COc1cccc(CNC(=O)CN2C(=O)CC(c3ccccc3)=Nc3ccccc32)c1 | - | 35µM | . | . | .
Cc1ccc([N+](=O)[O-])cc1NC(=S)NC(=O)CC(C)(C)C | - | - | 15.8µM | - | -
CC1=C(C(=O)Nc2ccccc2)C2(CCCCC2)C(C#N)=C(S)N1 | - | 20µM | 25µM | - | -
COc1cccc2c1C(=O)c1c(O)c3c(c(O)c1C2=O)C[C@](O)(C(C)=O)C[C@H]3O[C@@H]1C[C@H](N)[C@H](O)[C@H](C)O1 | - | - | - | . | -
O=C(OC1CCOC1=O)c1ccc(Cl)c(S(=O)(=O)N2CCCCC2)c1 (configuration not stated) | - | - | . | . | .
CS(=O)(=O)N1CCC[C@@]2(CCN(C(=O)Nc3cccc(C#N)c3)C2)C1 | - | - | - | . | .
COC(=O)[C@@H]1C[C@@]2(O)[C@H](O)[C@H](O)[C@H](O)C[C@H]2N1C/C=C/c1ccccc1 | - | - | - | . | .
O=C(CC1(O)C(=O)Nc2cc(Cl)cc(Cl)c21)c1ccncc1 (configuration not stated) | - | 13µM | - | - | -
CCn1cc(/C=N\NC(=O)Cc2ccc(Cl)cc2)cn1 | - | - | - | -99 | .
O=C(NCc1cccnc1)c1cc(S(=O)(=O)N2CCCCC2)ccc1Cl | - | 20µM | - | - | -
NS(=O)(=O)c1ccc(CCNC(=O)CCC2COc3ccccc3O2)cc1 (configuration not stated) | - | - | - | - | -
CCOC(=O)CN1C(=O)C(O)=C(C(C)=O)C1c1ccc(F)cc1 (configuration not stated) | . | - | . | - | -
N#CCCn1c(=O)c(-c2cccs2)nc2cnc(N3CCOCC3)nc21 | - | ? | . | . | .
CC1CCN(CCCn2c(=S)[nH]c3ccccc3c2=O)CC1 | - | - | - | ? | -
CN(C)c1ccc(/C=C/c2cc[n+](C)cc2)cc1 | - | 14µM | - | - | ?
CCNc1c(NC(=O)c2cc(OCC)c(OCC)c(OCC)c2)c(=O)oc2ccccc12 | . | . | . | . | -
C1=C(CCNc2ncnc3c2[nH]c2ccccc23)CCCC1 | - | ? | - | ? | -
COc1ccc(C(=O)CSc2nnc(-c3ccc(S(=O)(=O)N4CCOCC4)cc3)o2)cc1 | ? | 0.5µM | - | - | ?
N#C/C(=C\c1ccc(F)cc1)C(=O)NCC1CCCO1 (configuration not stated) | . | . | . | . | -
CC(C)C(NC(=O)C12CC3CC(CC(C3)C1)C2)C(=O)NC1=NCCS1 (configuration not stated) | - | - | - | - | -
Cc1cc(C)c(C)c(S(=O)(=O)N2CCN(C(=O)c3cc(=O)[nH]c4ccccc34)CC2)c1C | - | 14.1µM | - | - | -
CCc1cc[n+](-c2nc3ccccc3nc2[N-]S(=O)(=O)c2ccc(Br)s2)cc1 | - | 0.95µM | - | ? | .
O=C(c1cc(-c2ccco2)on1)N1CCOCC1 | - | ? | - | - | -
CCN=C(NCC)SC1CC(=O)N(c2cccc(OCC)c2)C1=O (configuration not stated) | - | - | - | - | -
Cc1ccc(-c2nc(NC(=O)CSc3nnc(C)s3)ns2)cc1 | 14.1µM | ? | ? | - | -
SMILES | IMPase Li inh | ALDH1A1 block | HPGD inh | PNC inhibitor | IMPase inh
O=C(O)Cc1sc(N/N=C\c2ccccc2)nc1-c1ccccc1 | - | 1.1µM | ? | - | .
CCn1c(SCC(=O)N/N=C/C=C/c2ccco2)nnc1-c1ccccc1 | - | 17.8µM | - | ? | .
CCOC(=O)c1c(NC(=O)c2cccnc2)sc(C(C)=O)c1C | - | ? | 13µM | - | -
CN(C#N)c1nc(Cl)nc(Nc2cccc(Cl)c2)n1 | - | 4µM | - | ? | -
Cc1ccc(S(=O)(=O)N/N=C/c2cc([N+](=O)[O-])ccc2O)cc1[N+](=O)[O-] | - | 12.6µM | . | . | .
COc1cc(NC(=O)c2ccccc2F)c(OC)cc1NC(=O)CN1CCOCC1 | - | 25.1µM | . | . | .

Assay outcomes deposited in PubChem by National Center for Advancing Translational Sciences (NCATS).
